PubChem BioAssay (NCI)
Where “and” joins values, the source holds several entries; their conditions need not be identical. Identical values can stand only once. Compounds without any hit were thinned out: in the full panel of roughly 83,000, 20% have a hit.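 Single-dose data. Exposure time 48 hours. Values below 10 considered active.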 Values without a mark were called inactive. Calls of active or inactive are those of the source.

The compounds below were run on MDA-MB-468 breast (assay: NCI-60 one-dose screen, 48 h (100 = growth as untreated, 0 = no growth, -100 = all killed)). Conditions: 10 µM unless noted.
COc1ccccc1-n1c(-c2sc(NC(C)=O)nc2C)n[nH]c1=S showed a growth of 124%.
With CCCc1n(Cc2ccc3ccccc3c2)c2ccccc2[n+]1Cc1ccc2ccccc2c1 the growth was -44.7% (active).
O=C(Cc1ccc(/C=C/C(=O)c2ncc[nH]2)cc1)Nc1ccc(S(F)(F)(F)(F)F)cc1 showed a growth of 52.7%.
With CC[n+]1c(/C=C/C=C2\N(C)c3ccccc3C2(C)C)sc2ccccc21 the growth was -12.3% (active).
With CC(=O)N1N=C(c2ccc(C)cc2)CC1c1cn(-c2ccccc2)nc1-c1cccc(Nc2ccnc3cc(Cl)ccc23)c1 (stereo not given) the growth was 9.76% (active).
In the case of CCOC(=O)c1c(-c2ccc(Cl)cc2)c(C#N)c(=O)n(-c2ccccc2CC)c1N, the growth is reported as 98.9%.
COC(=O)[C@]12CC[C@@H](C)[C@H](C)[C@@H]1C1=CC[C@@H]3[C@@]4(C)C(C=O)=C[C@@](C)(CO)C4=CC[C@@]3(C)[C@]1(C)CC2 gave a growth of 20%.
With OC(c1ccc(F)c(C(F)(F)F)c1)c1cnccc1NC1CCCCC1 (stereo not given) the growth was 9.9% (active).
With Cn1ccc(=O)c(C(=O)Nc2nsc3ccc([N+](=O)[O-])cc23)c1 the growth was 87.1%.
For Nc1nnc2cc(Cl)ccc2n1, the growth was 101%.
For C=C1CC[C@@H]2[C@](C)(COC(C)=O)[C@H](OC(C)=O)CC[C@@]2(C)[C@@H]1CC(Nc1ccc(S(=O)(=O)Nc2nccs2)cc1)C1=CCOC1=O (stereo not given in full), the growth was -59.9% (active).
N#CCC1CCCC1 gave a growth of 97.4%.
NS(=O)(=O)c1ccc(-n2cc(CN3CCCCC3)nn2)cc1 gave a growth of 101%.
For CC(N)C(Cc1ccc(Cl)cc1)c1ccc(Cl)cc1 (stereo not given), the growth was 41.6%.
CCCCn1cnc(-c2cc(-c3ccccc3)cc(C(F)(F)F)c2)n1 gave a growth of 99%.
Compound CN(C)c1ncc(/C=C2\SC(=S)N(Cc3ccccc3Cl)C2=O)s1 has a growth of 95.6%.
For O=C1N/C(=N/N=C(c2ccccc2)c2ccccc2)S/C1=C\c1ccc(Br)cc1, the growth was 103%.
COc1ccc(-c2csc(NC(=O)c3cc(OC)c(OC)c(OC)c3)n2)cc1 was tested, and the growth was 86.8%.
With O=C(OC[C@@H]1CO1)c1cccc2c(=O)c3ccccc3[nH]c12 the growth was -52% (active).
In the case of COc1cc(C2NC(c3ccc(Cl)cc3)C(C)C(=NC(=O)c3cnccn3)C2C)cc(OC)c1OC (stereo not given), the growth is reported as 91.6%.
For COC(=O)[C@H](Cc1cn(C)cn1)NC(=O)[C@@H](NC(=O)Nc1cc(C(F)(F)F)cc(C(F)(F)F)c1)C(C)(C)C, the growth was -63.1% [100 µM] (active).
COc1ccc(CCN(C)CCCC(C#N)(c2ccc(OC)c(OC)c2)C(C)C)cc1OC (stereo not given) was tested, and the growth was 97.9% and 89.5%.
For O=Cc1c(O)c2ccccc2[nH]c1=O, the growth was 94.5%.
With CCCCCCC(CCCC)COC(=O)c1ccc(Cl)cc1 (stereo not given) the growth was 96.2%.
Work on COc1ccc(CCN2CCC(CN(C)Cc3cnn(-c4ccccc4)c3)CC2)cc1 yielded a growth of 19%.
In the case of Cn1ccnc1C(=O)/C=C/c1ccc(CNC(=O)c2ccc(S(F)(F)(F)(F)F)cc2)cc1, the growth is reported as 23.3%.
For Cc1cc(N2CCCCCC2)nc(NC2CCCC(Nc3ccnc4cc(Cl)ccc34)C2)n1 (stereo not given), the growth was -63.9% (active).
CC1CN(c2oc(-c3ccccc3)nc2C#N)CC(C)O1 (stereo not given) gave a growth of 109%.
O=C(NC(=S)Nc1ccccn1)c1ccccc1 showed a growth of 45.1%.
Compound COc1ccc(/C=N/NC(=O)c2[nH]c3ccc(Br)cc3c2-c2ccccc2)o1 has a growth of 13%.
With CCCCCCCCCCCCCCCCCCOc1ccccc1CC(=O)OCC[N+]1(C)CCCC1 the growth was -23.8% (active).
In the case of FC(F)(F)c1ccc(-c2cnc(Br)nc2NC2CCCCCC2)cc1, the growth is reported as 12.6%.
O=C(C[C@]1(O)C(=O)Nc2ccc(Br)cc21)c1ccco1 gave a growth of 109%.
C=C1C(=O)O[C@H]2[C@H]1CC/C(COC(=O)CCCCCCCC(=O)OC/C1=C/CC[C@@]3(C)O[C@H]3[C@H]3OC(=O)C(=C)[C@@H]3CC1)=C\CC[C@@]1(C)O[C@@H]21 was tested, and the growth was -21.6% (active).
With COc1ccc(-c2cc(-c3ccc(Cl)cc3)nc(NCCCCNc3ccnc4cc(Cl)ccc34)n2)cc1 the growth was 75.1%.
In the case of CC(C)(C)NC(=O)C(OC(=O)c1cccc(Cl)c1)c1ccc(Cl)cc1 (stereo not given), the growth is reported as 87.9%.
For CCCCCCCCCCCCCCCCCCn1cc(COc2ccc(C=O)cc2)nn1, the growth was 104%.
In the case of Cc1cc2c(C)c3cc(C)c(N)cc3nc2cc1N, the growth is reported as -5.78% (active).
CC(C)(C)c1ccc(OP(=S)(N/N=C/c2ccccc2O)Oc2ccc(C(C)(C)C)cc2)cc1 gave a growth of 35.4%.
With CCOC(=O)c1c(C)nc2c(c1N)/C(=C/c1ccc(OC)cc1)C(=O)N2Cc1ccc(F)cc1 the growth was -16.4% (active).
